# From the supplement of paper PMC7380943
# Counter-ions that a name gives are not always drawn.
# Tests used:
# [1] = system: CLZ3 (HCA2 human fibroblast dual HR-NHEJ reporter); assay: NHEJ repair efficiency (GFP+ cells) relative to control (log10 fold); higher = more non-homologous end joining; settings: 5 µM; doxycycline 0.5 ug/mL
# [2] = system: CLZ3 (HCA2 human fibroblast dual HR-NHEJ reporter); assay: HR repair efficiency (tdTomato+ cells) relative to control (log10 fold); higher = more homologous recombination; settings: 5 µM; doxycycline 0.5 ug/mL
# 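For HR repair efficiency (tdTomato+ cells) relative to control in this document: compound given one day before doxycycline, which switches on I-SceI endonuclease expression to create double-strand breaks within the integrated reporter.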
# 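For NHEJ repair efficiency (GFP+ cells) relative to control in this document: compound given one day ahead of doxycycline, which switches on I-SceI endonuclease to cut the chromosomally integrated reporter and create DSBs.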
SMILES,NHEJ repair efficiency (log10) [1],HR repair efficiency (log10) [2]
CNCC(O)c1ccc(O)cc1 (stereo not given) [Synephrine],0.0915,0.108
CCN1C[C@]2(COC)CC[C@H](OC)[C@]34C1[C@H]([C@H](OC)[C@H]23)[C@@]1(O)C[C@H](OC)[C@H]2C[C@@H]4[C@@H]1[C@H]2O [Chasmanine],0.0232,-0.00256
CC(C)=CCC[C@](C)(O)[C@H]1CC[C@]2(C)[C@@H]1[C@H](O)C[C@@H]1[C@@]3(C)CC[C@H](O)C(C)(C)[C@@H]3[C@@H](O[C@@H]3O[C@H](CO)[C@@H](O)[C@H](O)[C@H]3O)C[C@]12C [Ginsenoside Rh1],-0.0663,0.25
COc1cc(C(=O)OC2C3C=COC(OC4OC(CO)C(O)C(O)C4O)C3C3(CO)OC23)ccc1O (stereo not given) [Amphicoside Ii],0.0243,-0.0261
C[C@H]1C(=O)O[C@@H]2CCN3CC=C(COC(=O)[C@](C)(O)[C@]1(C)O)[C@H]23 [Monocrotaline],-0.0165,0.0383
COc1cccc2c1cc([N+](=O)[O-])c1c(C(=O)O)cc3c(c12)OCO3 [Aristolochic acid A],0.203,0.0578
C=C[C@@H](O)C#CC#C[C@@H](O)/C=C\CCCCCCC [Falcarindiol],-0.109,-0.13
c1cc2c(cc1[C@H]1OC[C@H]3[C@@H]1CO[C@@H]3c1ccc3c(c1)OCO3)OCO2 [Sesamin],0.0857,0.185
COC(=O)C1=CCCN(C)C1 [Arecoline Hydrobromide],0.0326,0.0648
CN1[C@@H]2C[C@@H](OC(=O)[C@H](CO)c3ccccc3)C[C@H]1[C@@H]1O[C@@H]12 [Scopolamine Hydrobromide],0.039,-0.0275
